KAT2A inh: qHTS Assay for Inhibitors of GCN5L2; Histone acetyltransferase KAT2A (Homo sapiens), Q92830; GCN5L2 HAT assay, ThioGlo1 CoA-SH fluorescence; Potency, µM (highest dose often 58.9 µM), inactives show at the top dose activity change, negative = inhibition, usual class: inhibitors; 390,000 tested, 0.21% active; AID 504327, 2011
Target sequence (Q92830 whole entry, looked up): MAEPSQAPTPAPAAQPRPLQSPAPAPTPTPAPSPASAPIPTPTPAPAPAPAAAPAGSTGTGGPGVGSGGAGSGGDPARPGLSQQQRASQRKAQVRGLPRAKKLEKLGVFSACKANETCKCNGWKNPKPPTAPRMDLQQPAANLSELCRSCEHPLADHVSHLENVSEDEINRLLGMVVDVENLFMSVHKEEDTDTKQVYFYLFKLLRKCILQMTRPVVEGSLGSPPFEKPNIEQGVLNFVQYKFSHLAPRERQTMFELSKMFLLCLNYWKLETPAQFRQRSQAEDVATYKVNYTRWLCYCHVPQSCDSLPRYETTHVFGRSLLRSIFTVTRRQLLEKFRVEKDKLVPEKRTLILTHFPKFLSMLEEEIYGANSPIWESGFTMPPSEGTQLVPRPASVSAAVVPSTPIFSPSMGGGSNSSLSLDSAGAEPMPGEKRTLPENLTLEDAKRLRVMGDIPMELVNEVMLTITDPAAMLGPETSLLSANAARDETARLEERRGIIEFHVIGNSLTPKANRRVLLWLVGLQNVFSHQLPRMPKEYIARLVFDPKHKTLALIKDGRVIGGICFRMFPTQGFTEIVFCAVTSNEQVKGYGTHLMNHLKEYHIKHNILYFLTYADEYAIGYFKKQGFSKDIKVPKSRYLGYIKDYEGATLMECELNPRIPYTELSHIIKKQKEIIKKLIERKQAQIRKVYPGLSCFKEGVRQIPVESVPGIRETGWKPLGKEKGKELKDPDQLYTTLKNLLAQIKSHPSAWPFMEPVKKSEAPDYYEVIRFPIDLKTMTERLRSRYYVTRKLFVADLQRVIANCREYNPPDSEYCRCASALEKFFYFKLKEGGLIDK
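ThioGlo1-coupled HAT assay: 20nM GCN5L2, 70uM acetyl-CoA, 75uM H3(1-25) peptide, pH 7.5. Fluorescence read at 340/540nm at start and after 20 min at room temperature.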
TrxR1 substrate: qHTS Assay for Substrates of Mammalian Selenoprotein Thioredoxin Reductase 1 (TrxR1): qHTS; Thioredoxin reductase 1, cytoplasmic (Rattus norvegicus), O89049; purified TrxR1 substrate turnover, NADPH consumption readout; Potency, µM (series often up to 114 µM), for inactives: top-dose activity change, negative = substrate turnover; 390,000 tested, 0.01% active; AID 588456, 2011; further: nearly all actives have a fitted effect of over 50% in size
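Rat TrxR1, dispensed at 90 nM, was prereduced with 400 uM NADPH (final) for 5 min at ~22 deg C, then incubated with compound 15 min before 400 uM selenite. A first-read NADPH fluorescence drop versus no-compound background flagged substrates.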
TrxR1 inh: qHTS Assay for Inhibitors of Mammalian Selenoprotein Thioredoxin Reductase 1 (TrxR1): qHTS; Thioredoxin reductase 1, cytoplasmic (Rattus norvegicus), O89049; AID 588453, 2011; 390,000 tested, 1% active; Potency, µM (series often up to 114 µM), without a hit: at the highest dose activity change, negative = inhibition, most hits filed as inhibitors; recombinant rTrxR1, NADPH fluorescence consumption, selenite substrate; further: nearly all actives have a fitted effect of over 65% in size
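Rat TrxR1 (90 nM in the dispensed reagent) was pre-reduced with 400 uM NADPH for 5 min at room temperature, then incubated with compound for 15 min. After 400 uM selenite was added, NADPH fluorescence (Ex 340/Em 450 nm) was followed for 8 min.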
Sfp inh: qHTS Assay for Inhibitors of Bacillus subtilis Sfp phosphopantetheinyl transferase (PPTase) | Potency, µM, without a hit: largest response in the series, negative = inhibition, hits mostly inhibitors | Biochemical Sfp PPTase activity, qHTS | 4'-phosphopantetheinyl transferase ffp (Bacillus subtilis), Q9F4F7 | 310,000 tested, 3.5% active;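 further: the enzyme is Sfp with the accession as filed and its product quenches rhodamine fluorescence; 0% = enzyme reaction without inhibitor and -100% = no enzyme wells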
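Sfp 15 nM + cpd, 15 min RT; start w/ rhodamine-CoA 5 uM, BHQ-2-YbbR 12.5 uM (final); 50 mM Hepes pH 7.6, 10 mM MgCl2, 0.01% NP-40, 0.01% BSA; read 525/598 nm at 0 and 30 min.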
VDR inh: Inhibitors of the vitamin D receptor (VDR): qHTS; AID 504847, 2011; 400,000 tested, 0.93% active; VDR-SRC2-3 peptide fluorescence polarization, 2 h; Potency, µM, for inactives: max response, negative = inhibition, hits mostly inhibitors
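Inhibition of the VDR/SRC2-3 peptide interaction is quantified by fluorescence polarization. Compounds (23 nl, pintool) incubate with the reagents for 2 hours at ambient room temperature.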
GLS inh: qHTS for Inhibitors of Glutaminase (GLS); AID 624170, 2012; Glutaminase kidney isoform, mitochondrial (Homo sapiens), O94925; GLS enzymatic activity, qHTS titration; Potency, µM (highest dose often 45.5 µM), inactives show at the top dose activity change, negative = inhibition, usual class: inhibitors; 410,000 tested, 0.21% active
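Enzyme dispensed in phosphate buffer (45 mM, pH 8.2, 0.02% Tween-20), compounds pinned in, then 1 mM L-glutamine solution and the glutamate oxidase–HRP–Amplex Red mix added; fluorescence read immediately and again after 30 min at room temperature.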
Active calls of the source: *; ? = inconclusive; . = no result given; [ ] = remark or other dose. The list is not random: actives were taken first. Their share in the collection is about 3.8%. The call rests on the fitted dose curve; in most records, active means well fitted curve in the direction sought with a large enough effect; inconclusive means small, poorly fitted or top-dose-only effect, or another doubt; inactive means no such curve, though single readings can be large; an effect the other way counts as inactive or inconclusive. Unless noted, on the % scale 0 is the no-effect control and ±100 the full control effect; potency means the concentration at half of the fitted maximal effect.

SMILES	KAT2A inh	TrxR1 substrate	TrxR1 inh	Sfp inh	VDR inh	GLS inh
CC(C)(C)c1ccc(C2(C)NC(=O)N(CC(=O)NCc3cccs3)C2=O)cc1 (stereo not drawn)	-3%	1%	20%	8%	1%	-6%
Cc1ccc(C(=O)O/N=C(\N)c2cccc([N+](=O)[O-])c2)cc1	-3%	3%	11%	1%	-3%	6%
Cc1ccc(C)c(NC(=S)Nc2ncccc2C)c1	-3%	3%[57.1 µM]	-46%	?	-11%	?
Cc1nnsc1C(=O)NC(C)c1ccccc1 (stereo not drawn)	-7%	8%	17%	7%	17%	-2%
CCn1ncc(NC(=S)Nc2ccc(OC)c(OC)c2)c1C(N)=O	1%	-6%[57.1 µM]	24%[57.1 µM]	32µM*	0%	-29%
Cc1cc2nc3c(=O)n(CCc4ccccc4)c(=O)[nH]c3nc2cc1N	?	2%	21%	7.9µM*	-27%	9%
COc1ccccc1N1CCN(C(=O)c2cc(-c3ccco3)on2)CC1	-5%	3%	45µM*	2%	0%	5%
CCn1cc(Cl)c(C(=O)NNC(=O)CCn2cc([N+](=O)[O-])cn2)n1	3%	-1%	-3%	0%	0%	9%
CCCN=C1N(C)C[C@@H]2[C@@H]3C(=O)N(Cc4ccccc4)C(=O)[C@@H]3[C@](Cc3ccccc3)(C(=O)OC)N12	-3%	8%	?	.	5%	0%
S=C(NCCCN1CCOCC1)N1CCN(c2nc(-c3ccccc3)cs2)CC1	11%	-2%	-4%	45µM*	-12%	2%
Cn1ccc2cc(S(=O)(=O)N3CCN(C(=O)Nc4ccccc4F)CC3)ccc21	8%	1%[57.1 µM]	5%[57.1 µM]	.	-1%	-2%
COc1ccc(/C=C/c2c(-c3ccc(OC)cc3)oc3ccccc23)cc1	1%	57%	45µM*	-11%	5%	-5%
O=c1[nH]c(-c2ccccc2O)nc2c1CCCC2	-4%	30%	15%	20%	19%	-3%
CCC(=O)Nc1ccc(N2CCOCC2)c(S(=O)(=O)Nc2ccc(Cl)cc2)c1	-24%	3%	7%	.	?	-14%
Cc1[nH][nH]c(=O)c1C(c1ccc(-c2cccc(C(=O)O)c2)o1)c1c(C)[nH][nH]c1=O	0%	-10%[57.1 µM]	-14%[57.1 µM]	16µM*	?	15%
CCOC(=O)C1=C(C)NC(=S)NC1c1ccc(-c2cccc(Cl)c2C)o1 (stereo not drawn)	-8%	9%	22µM*	56µM*	79µM*	-6%
COc1ccc(C(=O)C=Cc2ccc(OCc3ccccc3)c(OC)c2)cc1OC	.	.	.	.	.	4%
COc1cc(O)cc(OC)c1OC	-13%	.	.	-4%	45µM*	.
O=[N+]([O-])c1cc(Br)c(Nc2ccccc2)c([N+](=O)[O-])c1	?	-1%	11µM*	-8%	?	3%
Cn1c(SCc2nnc(-c3ccccc3Br)o2)nc2sc3c(c2c1=O)CCC3	-12%	7%	13%	79µM*	5%	7%
O=C(Nc1sc2c(c1C(=O)O)CCC2)C(=O)N1CCOCC1	-24%	-10%	9%	79µM*	-1%	4%
COc1ccc(-c2csc(NC(=S)NC(=O)c3cccs3)n2)cc1OC	-11%	-2%[57.1 µM]	-3%[57.1 µM]	32µM*	-5%	-14%
O=C(N/N=C1/C(=O)c2cccc3cccc1c23)c1ccc(Cl)cc1	-22%	-2%	-6%	45µM*	4%	-4%
COc1cc(C(=O)O)nc2ccccc12	2%	2%	5%	63µM*	-7%	0%

Bioassay records from PubChem.
